HT1080 IDH1KD tx: qHTS for induction of synthetic lethality in tumor cells producing 2HG: qHTS for the HT-1080-IDH1KD cell line. Potency, µM (titrated, usually from 46.1 µM), without a hit: at the top dose activity, negative = toxicity, most hits filed as cytotoxic. AID 686971, 2013. 2% of 360,000 active. HT-1080 IDH1 knockdown viability, ATP luminescence, 48 h;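 further: potency means the concentration at half of the fitted maximal effect; 0% = DMSO wells and -100% = cell-free medium wells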
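Using the IDH1-knockdown HT-1080 line run in the same batch and compound series as the NT line, viability after 48 h at 37 °C was determined by CellTiter-Glo luminescence and expressed as % activity.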
ELG1 DNA repair: qHTS screen for small molecules that inhibit ELG1-dependent DNA repair in human embryonic kidney (HEK293T) cells expressing luciferase-tagged ELG1; HEK293T ELG1-luciferase reporter, luminescence, 16 h; DNA damage induced by 5-fluorouridine; AID 504467, 2011; Potency, µM (doses to about 46.1 µM), for inactives: top-dose activity change, negative = inhibition, hits mostly inhibitors; 2.3% of 330,000 active; further: potency means the concentration at half of the fitted maximal effect; nearly all actives have a fitted effect of over 55% in size
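Quantitative HTS, concentration-response format. 2,000 cells/well co-treated with 5-fluorouridine and compound, 16 hr in 5% CO2 at 37 °C; ONE-Glo luminescence read after 30 min.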
TDP1 cell noCPT: qHTS for Inhibitors of human tyrosyl-DNA phosphodiesterase 1 (TDP1): qHTS in cells in absence of CPT; DT40 Tdp1-/- hTDP1 cells, no CPT, ATP luminescence, 48 h; Potency, µM (highest dose often 46.2 µM), for the others: top-dose activity change, negative = growth inhibition, hits mostly inhibitors; 15% of 420,000 active; further: potency means the concentration at half of the fitted maximal effect; nearly all actives have a fitted effect of over 55% in size
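Compound effects on proliferation are scored in DT40 Tdp1-/-;hTDP1 cells in the absence of CPT. ATP levels (CellTiter-Glo luminescence) are recorded after a ≥48 hr, 37 °C incubation.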
DT40 TDP1 CPT: qHTS for Inhibitors of human tyrosyl-DNA phosphodiesterase 1 (TDP1): qHTS in cells in presence of CPT; 12% of 420,000 active; chicken DT40 Tdp1-/-;hTDP1 cells + 20 nM CPT, ATP luminescence, 48 h; Potency, µM (top dose mostly 46.2 µM), for the others: at the highest dose activity change, negative = growth inhibition, usual class: inhibitors; AID 686979, 2013; further: potency means the concentration at half of the fitted maximal effect; nearly all actives have a fitted effect of over 55% in size
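Cell growth measured by CellTiter-Glo luminescence after a minimum 48 h, 37 C compound exposure with 20 nM CPT in Tdp1-knockout DT40 cells stably expressing hTDP1, seeded 400/well; qHTS titration format.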
HT1080NT lethal: qHTS for induction of synthetic lethality in tumor cells producing 2HG: qHTS for the HT-1080-NT fibrosarcoma cell line. Potency, µM (top dose mostly 46.1 µM), for the others: top-dose activity, negative = less viability, actives largely listed as cytotoxic. HT-1080-NT fibrosarcoma viability, CellTiter-Glo ATP luminescence, 48 h. 1.6% of 360,000 active;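 further: NT is the 2HG producing partner of a matched IDH1 knockdown line; potency means the concentration at half of the fitted maximal effect; 0% = DMSO-treated cells and -100% = media-only wells without cells; nearly all actives have a fitted effect of over 55% in size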
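Viability by CellTiter-Glo luminescence after 48 h compound exposure at 37C of HT-1080-NT cells (750/well, RPMI, 5% FBS). % activity scaled between DMSO wells and medium-only wells, then curve-fitted and categorized by curve class.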
IL1B secr inh: qHTS for Inhibitors of Inflammasome Signaling: IL-1-beta AlphaLISA Primary Screen; THP-1 LPS/ATP IL-1B secretion, AlphaLISA, 16 h; stronger effect = lower value; activity change, % at 57.5 µM; 4.7% of 360,000 active; AID 743279, 2014; in the data active means activity change below about -50%; inconclusive means mostly about -30% to -49%
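Secreted IL-1B measured by AlphaLISA bead assay after 16 h compound exposure of THP-1 cells; compounds (final up to 57.5 uM) added 1 h before LPS (250 ng/mL) and ATP (1.25 mM) stimulation; lower signal means less secretion.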
Starred values were filed as active, the others as inactive; [ ] = dose if it differs, or a comment. An excerpt weighted towards active compounds, which were near 19% of everything screened. Unless noted, the call rests on the fitted dose curve; in most records, active means well fitted curve in the direction sought with a large enough effect; inconclusive means small, poorly fitted or top-dose-only effect, or another doubt; inactive means no such curve, though single readings can be large; an effect the other way counts as inactive or inconclusive. Unless noted, on the % scale 0 is the no-effect control and ±100 the full control effect.

Screening O=C(CCS(=O)(=O)c1ccc(F)cc1)Nc1nc(-c2ccccn2)cs1 returned HT1080 IDH1KD tx 0%, ELG1 DNA repair inconclusive, TDP1 cell noCPT 7.3µM*, DT40 TDP1 CPT 8.2µM*, HT1080NT lethal -27% and IL1B secr inh inconclusive.
`Cc1ccc(-c2nnc(NC(=O)CCS(=O)(=O)c3ccc(F)cc3)o2)c(C)c1` gave HT1080 IDH1KD tx -8%, ELG1 DNA repair 3%, TDP1 cell noCPT -6%, DT40 TDP1 CPT -6%, HT1080NT lethal -14% and IL1B secr inh 6.
For Cc1noc(C)c1C(=O)Nc1nc2ccccc2s1 the results were HT1080 IDH1KD tx -23%, ELG1 DNA repair inconclusive, TDP1 cell noCPT -28%, DT40 TDP1 CPT 1%, HT1080NT lethal -20% and IL1B secr inh 8.
Screening OC(c1ccccc1)c1nc(-c2ccc(F)c(Cl)c2)cs1 (stereo not drawn) returned HT1080 IDH1KD tx inconclusive, TDP1 cell noCPT -39%, DT40 TDP1 CPT 16µM*, HT1080NT lethal inconclusive and IL1B secr inh -6.
CC(=O)N1CCCC1c1nc2ccccc2n1Cc1ccccc1F (stereo not drawn) was read as TDP1 cell noCPT inconclusive and DT40 TDP1 CPT -22%.
`Cc1cccc(N(Cc2ccccc2)C(=O)c2ccc(S(C)(=O)=O)cc2)c1` gave HT1080 IDH1KD tx 0%, ELG1 DNA repair -1%, TDP1 cell noCPT inconclusive, DT40 TDP1 CPT 16µM*, HT1080NT lethal 0% and IL1B secr inh 0.
`O=C(C1CCCN(S(=O)(=O)c2ccccc2)C1)N1CCCCC1` (stereo not drawn) gave HT1080 IDH1KD tx 2%, ELG1 DNA repair 7%, TDP1 cell noCPT -7%, DT40 TDP1 CPT -22%, HT1080NT lethal 8% and IL1B secr inh 43.
For Cc1ccc(C(=O)Nc2ccc(Cc3ccncc3)cc2)cc1[N+](=O)[O-] the results were HT1080 IDH1KD tx -13%, ELG1 DNA repair inconclusive, TDP1 cell noCPT 21µM*, DT40 TDP1 CPT 21µM*, HT1080NT lethal 1% and IL1B secr inh inconclusive.
O=C(/C=C/c1ccccc1)Nc1cccnc1 was read as HT1080 IDH1KD tx 0%, ELG1 DNA repair inconclusive, TDP1 cell noCPT -22%, DT40 TDP1 CPT -4%, HT1080NT lethal 14% and IL1B secr inh -6.
Screening C[n+]1c(/C=C/c2ccc(N)cc2)sc2ccccc21 returned TDP1 cell noCPT inconclusive and DT40 TDP1 CPT 18µM*.
Screening COc1ccc(C2C3=C(CCCC3=O)Nc3ccc4ncccc4c32)cc1OC (stereo not drawn) returned HT1080 IDH1KD tx -7%, ELG1 DNA repair inconclusive, TDP1 cell noCPT 12%, DT40 TDP1 CPT -1%, HT1080NT lethal -21% and IL1B secr inh -13.
For O=C(NCC1CCN(c2ccc(S(=O)(=O)N3CCOCC3)cc2)CC1)c1ccc(Cl)cc1 the results were HT1080 IDH1KD tx -12%, ELG1 DNA repair 21µM*, TDP1 cell noCPT 13µM*, DT40 TDP1 CPT 15µM*, HT1080NT lethal -15% and IL1B secr inh -75*.
For O=C1C=C(c2ccc3[nH]ccc3c2)C[C@@H](c2ccc(F)cc2)C1 the results were HT1080 IDH1KD tx -18%, ELG1 DNA repair inconclusive, TDP1 cell noCPT inconclusive, DT40 TDP1 CPT 12µM*, HT1080NT lethal -3% and IL1B secr inh -6.
For COc1ccc(CNC(=O)c2cc3cc(S(=O)(=O)N4CCCCC4)ccc3n2C)c(OC)c1 the results were TDP1 cell noCPT inconclusive and DT40 TDP1 CPT -25%.
Screening Cc1cccc(Cn2c(CNS(=O)(=O)c3ccc4c(c3)CCCC4)nc3cccnc32)c1 returned TDP1 cell noCPT 16µM* and DT40 TDP1 CPT inconclusive.
Screening Cc1ccc(-n2c(C)cc(/C=c3/sc4nc5ccccc5n4c3=O)c2C)cc1 returned HT1080 IDH1KD tx -6%, ELG1 DNA repair inconclusive, TDP1 cell noCPT 9.2µM*, DT40 TDP1 CPT 16µM*, HT1080NT lethal -6% and IL1B secr inh -9.
`CC(C)(C)C(=O)OCc1cc(=O)n2nc(C3CCCCC3)sc2n1` gave TDP1 cell noCPT -28% and DT40 TDP1 CPT -19%.
O=C(C=Cc1ccccc1)Nc1ccccc1 was read as HT1080 IDH1KD tx -7%, TDP1 cell noCPT -25%, DT40 TDP1 CPT -29%, HT1080NT lethal -11% and IL1B secr inh -69*.
Screening O=C(Nc1nc(-c2ccccc2)cs1)C1CCCN(S(=O)(=O)c2ccccc2)C1 (stereo not drawn) returned HT1080 IDH1KD tx inconclusive, ELG1 DNA repair 2.3µM*, TDP1 cell noCPT 6.5µM*, DT40 TDP1 CPT 6.5µM*, HT1080NT lethal inconclusive and IL1B secr inh -8.
CCCc1[nH]nc2c1C(/C(C)=C/c1ccccc1)C(C#N)=C(N)O2 (stereo not drawn) was read as HT1080 IDH1KD tx 0%[9.24 µM], ELG1 DNA repair inconclusive, TDP1 cell noCPT -27%, DT40 TDP1 CPT inconclusive, HT1080NT lethal inconclusive and IL1B secr inh -94*.
Screening COc1ccc(NC(=O)C2CCN(S(=O)(=O)c3ccc4[nH]c(=O)ccc4c3)CC2)c(OC)c1 returned TDP1 cell noCPT 2% and DT40 TDP1 CPT -15%.
For COc1ccc(/C=C(/C(=O)Nc2ccccc2C(=O)N2CCCC2)c2ccccc2)cc1 the results were HT1080 IDH1KD tx 0%, ELG1 DNA repair 23µM*, TDP1 cell noCPT inconclusive, DT40 TDP1 CPT inconclusive, HT1080NT lethal 0% and IL1B secr inh -5.
Screening O=C1NC2(CCCCC2)C(=O)N1c1ccccc1 returned HT1080 IDH1KD tx 4%, ELG1 DNA repair 2%, TDP1 cell noCPT -7%, DT40 TDP1 CPT 1%, HT1080NT lethal 11% and IL1B secr inh -15.
For CCn1cc(Cl)c(C(=O)Nc2ccc3c(c2)OCCO3)n1 the results were HT1080 IDH1KD tx 0%, ELG1 DNA repair inconclusive, TDP1 cell noCPT -24%, DT40 TDP1 CPT -28%, HT1080NT lethal -6% and IL1B secr inh -15.
`N#CCNC1CC(=O)N(c2ccc(F)cc2)C1=O` (stereo not drawn) gave HT1080 IDH1KD tx 7%, ELG1 DNA repair 6%, TDP1 cell noCPT inconclusive, DT40 TDP1 CPT 4.6µM*, HT1080NT lethal 2% and IL1B secr inh -15.

Screens (PubChem)
